Test results reported in PubChem BioAssay (NCATS).
Results filed as inconclusive are left out. Activity calls are given as the source filed them. Unless noted, calls come from the whole dose curve; as a rule, active = well fitted curve in the direction sought with a large enough effect; inconclusive = small, poorly fitted or top-dose-only effect, or another doubt; inactive = no such curve, though single readings can be large; an effect the other way counts as inactive or inconclusive.

Experiments:
[1] = molecular target: Lysosomal acid glucosylceramidase (Homo sapiens) (UniProt P04062); assay: Glucocerebrosidase-p2 (AID 348; in the data active = potency below about 10 µM; note: potency is the fitted concentration of half-maximal effect); conditions: purified GBA, blue fluorogenic substrate, 40 min
Sequence of Lysosomal acid glucosylceramidase (Homo sapiens) (P04062 whole entry, looked up): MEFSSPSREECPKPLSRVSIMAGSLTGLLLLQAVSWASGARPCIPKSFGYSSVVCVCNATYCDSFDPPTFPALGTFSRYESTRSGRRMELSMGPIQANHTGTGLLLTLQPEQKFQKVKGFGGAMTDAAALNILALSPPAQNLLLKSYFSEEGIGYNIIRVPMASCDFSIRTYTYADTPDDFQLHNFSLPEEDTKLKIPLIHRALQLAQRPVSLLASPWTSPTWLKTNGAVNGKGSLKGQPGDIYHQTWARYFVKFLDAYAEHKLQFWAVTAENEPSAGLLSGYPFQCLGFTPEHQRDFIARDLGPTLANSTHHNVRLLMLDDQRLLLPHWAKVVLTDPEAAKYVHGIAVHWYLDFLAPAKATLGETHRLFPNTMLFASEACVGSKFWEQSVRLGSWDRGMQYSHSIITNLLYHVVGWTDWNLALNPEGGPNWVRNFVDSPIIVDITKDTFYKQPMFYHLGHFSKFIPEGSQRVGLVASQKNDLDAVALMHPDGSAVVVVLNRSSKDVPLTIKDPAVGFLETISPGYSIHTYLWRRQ
Method in brief: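 Normal human glucocerebrosidase (0.2 nM) with blue fluorogenic substrate (80 uM final) in citrate/phosphate pH 5.9 with 10mM sodium taurocholate, 0.01% tween-20; 40 min RT, NaOH/glycine stop; fluorescence Ex 365/Em 440; AC50 from a titration from 0.6 nM upwards.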

[2] = AP1 Signaling Pathway (AID 357; active = well fitted curve in either direction with a large enough effect, not every such curve was filed as active;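 note: ME-180 reporter cells stimulated with EGF at its EC50 level; % is set by controls: 0 for no effect and ±100 for the full control effect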); conditions: ME-180 AP-1-bla reporter, EGF-induced, beta-lactamase ratio, 5 h; at 7.69 µM (top of the series) unless noted
Method in brief: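 Titration-series screen for positive or negative modulators of EC50 EGF-induced signaling in ME-180 cells carrying an AP-1-driven beta-lactamase reporter. After 5 hours at 37 degrees Celsius, CCF4 460nm/530nm emission ratio gave %Activity; AC50 values derived.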

[3] = NFAT Signaling Pathway (AID 444; active = well fitted curve in either direction with a large enough effect, not every such curve was filed as active;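 note: carbachol stimulus at about its EC50 of 1 µM final; % is set by controls: 0 for no effect and ±100 for the full control effect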); conditions: Jurkat NFAT-bla M1, carbachol, beta-lactamase ratio, 5 h; at 7.69 µM (top of the series) unless noted
Method in brief: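 Read-out: CCF4 FRET ratio (460 nm/530 nm) after 1 h RT dye loading, used for %activity and AC50 from titration series. Cells: Jurkat NFAT-β-lactamase/M1 line, treated with compound plus 1 uM carbachol for 5 h, 37 °C.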

[4] = Stat Signaling Pathway (AID 446; active = well fitted curve in either direction with a large enough effect, not every such curve was filed as active;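 note: ME-180 cervical cancer cells given 40 pM IL-6 alongside compound; SIE-controlled beta-lactamase reporter measured as 460/530 nm FRET emission ratio; % is set by controls: 0 for no effect and ±100 for the full control effect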); conditions: ME-180 (cervical carcinoma) SIE beta-lactamase reporter, IL-6 stimulated, 5 h; at 7.69 µM (top of the series) unless noted
Method in brief: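 FRET read-out (405 nm excitation, 460/530 nm emission) of a beta-lactamase reporter under a STAT-inducible element in ME-180 cervical carcinoma cells. Cells with compound receive 40 pM IL-6 for 5 h. Values are normalised to AC90 stimulation and AC90 JAK-inhibitor controls.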

[5] = molecular target: Glucocorticoid receptor (Homo sapiens) (UniProt P04150); assay: GR-GFP Redistribution (AID 450;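 active = compounds whose dose series gives a full or clear partial fitted curve of increased nuclear translocation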; note: potency is the fitted concentration of half-maximal effect); conditions: U2OS GR-GFP nuclear translocation, laser cytometry, 2 h
Sequence of Glucocorticoid receptor (Homo sapiens) (P04150 whole entry, looked up, the tested form may be a part): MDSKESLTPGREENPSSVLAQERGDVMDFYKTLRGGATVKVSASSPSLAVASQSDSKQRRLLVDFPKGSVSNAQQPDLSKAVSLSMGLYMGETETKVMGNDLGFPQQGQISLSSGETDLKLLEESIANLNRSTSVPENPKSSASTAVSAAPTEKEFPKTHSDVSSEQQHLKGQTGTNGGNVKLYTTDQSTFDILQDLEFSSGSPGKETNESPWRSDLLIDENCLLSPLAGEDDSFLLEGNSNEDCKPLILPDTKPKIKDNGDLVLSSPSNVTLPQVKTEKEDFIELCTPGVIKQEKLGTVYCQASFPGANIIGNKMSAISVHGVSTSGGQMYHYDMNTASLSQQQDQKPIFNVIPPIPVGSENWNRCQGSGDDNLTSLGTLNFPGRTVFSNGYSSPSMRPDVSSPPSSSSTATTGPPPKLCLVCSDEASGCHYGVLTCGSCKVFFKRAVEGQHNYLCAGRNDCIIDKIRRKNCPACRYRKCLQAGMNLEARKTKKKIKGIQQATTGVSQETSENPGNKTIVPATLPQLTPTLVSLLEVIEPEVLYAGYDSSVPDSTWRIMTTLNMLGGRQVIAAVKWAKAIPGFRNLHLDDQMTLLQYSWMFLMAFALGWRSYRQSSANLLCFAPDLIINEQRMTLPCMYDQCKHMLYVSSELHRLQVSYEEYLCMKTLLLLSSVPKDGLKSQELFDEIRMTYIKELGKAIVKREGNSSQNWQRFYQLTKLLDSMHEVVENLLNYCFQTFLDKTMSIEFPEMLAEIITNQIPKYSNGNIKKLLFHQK

[6] = molecular target: Glucocorticoid receptor (Homo sapiens) (UniProt P04150); assay: GR-EFC Redistribution (AID 451; calls by dose curve; note: potency is the fitted concentration of half-maximal effect); conditions: CHO-K1 GR-EFC translocation, beta-gal luminescence, 2 h
Method in brief: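 Translocation of GR-ED fusion to nuclear EA restores b-gal, read by luminescence after 1 h room-temperature detection. Engineered CHO-K1 biosensor cells, 1,000/well, exposed 2 h at 37 C to titrations up to 46 uM final.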

[7] = molecular target: Mitogen-activated protein kinase 10 (Mus musculus) (UniProt Q61831); assay: JNK3 AlphaScreen Assay (AID 530; active = well fitted curve in either direction with a large enough effect, not every such curve was filed as active;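 note: kinase came from lysate of stimulated human HepG2 cells; signal reports phosphorylation of biotinylated GST-cJun 1-79 at Ser73 with 10 µM ATP; % is set by controls: 0 for no effect and ±100 for the full control effect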)
Method in brief: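 Kinase buffer: 20 mM Tris-HCl pH 7.6, 10 mM MgCl2, 1 mM DTT, 0.1 mM Na3VO4, 0.01% Tween-20; ATP 10 uM. Substrate biotin-GST-cJun(1-79), enzyme from activated HepG2 lysates. Detection by Ser73 phospho-antibody AlphaScreen.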

[8] = qHTS Assay for Lipid Storage Modulators (AID 1519; calls by dose curve); conditions: Drosophila S3 cells, BODIPY lipid droplet/cell ratio, laser cytometry, cells loaded with oleic acid; for activity change, negative = inhibition: at 57.5 µM (top of the series)
Method in brief: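 Cells seeded at 5,000 per well were treated with compounds over a concentration series and loaded with oleic acid (400 uM, as added). Lipid droplet fluorescence (488 nm excitation, 500-530 nm channel) was read by laser-scanning cytometry and normalized to 20 uM Triacsin C.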

[9] = molecular target: Dual specificity protein kinase CLK4 (Homo sapiens) (UniProt Q9HAZ1); assay: qHTS Assay for Inhibitors of CDC-like Kinase 4 (Kinase-Glo Assay) (AID 1770); note: % is set by controls: 0 for no effect and ±100 for the full control effect; nearly all actives have a fitted effect of over 65% in size
Sequence of Dual specificity protein kinase CLK4 (Homo sapiens) (Q9HAZ1 whole entry, looked up): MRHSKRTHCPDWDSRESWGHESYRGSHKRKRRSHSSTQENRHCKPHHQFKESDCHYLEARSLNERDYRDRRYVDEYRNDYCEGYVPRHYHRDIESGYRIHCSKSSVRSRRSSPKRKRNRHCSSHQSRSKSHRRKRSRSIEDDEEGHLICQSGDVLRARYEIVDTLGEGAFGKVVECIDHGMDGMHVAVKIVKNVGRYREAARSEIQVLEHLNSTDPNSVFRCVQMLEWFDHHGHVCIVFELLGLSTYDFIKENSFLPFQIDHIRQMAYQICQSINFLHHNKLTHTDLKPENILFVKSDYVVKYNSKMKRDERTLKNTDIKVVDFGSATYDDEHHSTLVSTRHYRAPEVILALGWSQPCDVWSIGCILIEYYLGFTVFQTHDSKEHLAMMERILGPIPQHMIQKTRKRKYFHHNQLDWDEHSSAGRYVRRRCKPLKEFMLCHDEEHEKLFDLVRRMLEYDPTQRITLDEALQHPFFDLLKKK
Method in brief: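 Recombinant human Clk4 (25 nM) phosphorylated RS repeat peptide (100 uM) with 1 uM ATP in Tris pH 7.5/MgCl2/EGTA/DTT/Triton buffer for 4.5 h at room temperature. Residual ATP was quantified by Kinase-Glo luciferase luminescence.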

[10] = molecular target: Dual specificity protein kinase CLK4 (Homo sapiens) (UniProt Q9HAZ1); assay: qHTS Assay for Inhibitors of CDC-like Kinase 4 (ADP-Glo Assay) (AID 1771); note: % is set by controls: 0 for no effect and ±100 for the full control effect; nearly all actives have a fitted effect of over 70% in size
Method in brief: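 In this ADP-Glo format, 1 uM ATP and 100 uM RS peptide served as substrates for 25 nM Clk4 in Mg2+/EGTA/DTT/Triton buffer; reactions ran 1 hr at room temperature before luminescent ADP quantification.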

[11] = molecular target: Dual specificity protein kinase CLK4 (Homo sapiens) (UniProt Q9HAZ1); assay: qHTS Assay for Inhibitors of CDC-like Kinase 4 (ADP-FP Assay) (AID 1795); note: % is set by controls: 0 for no effect and ±100 for the full control effect; nearly all actives have a fitted effect of over 60% in size
Method in brief: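 Recombinant human Clk4 (6.25 nM) phosphorylated RS repeat peptide (100 uM) with 1 uM ATP in Tris pH 7.5/MgCl2/EGTA/DTT/Triton buffer for one hour. ADP was quantified by Transcreener competitive fluorescence polarization against an ADP calibration curve.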

[12] = molecular target: Ubiquitin carboxyl-terminal hydrolase 1 (Homo sapiens) (UniProt O94782); assay: Inhibitors of USP1/UAF1: Pilot qHTS (AID 504865);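 note: rhodamine fluorescence freed from ubiquitin-rhodamine substrate followed over time; top concentration of the series differs between compounds; % is set by controls: 0 for no effect and ±100 for the full control effect; nearly all actives have a fitted effect of over 35% in size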
Sequence of Ubiquitin carboxyl-terminal hydrolase 1 (Homo sapiens) (O94782 whole entry, looked up): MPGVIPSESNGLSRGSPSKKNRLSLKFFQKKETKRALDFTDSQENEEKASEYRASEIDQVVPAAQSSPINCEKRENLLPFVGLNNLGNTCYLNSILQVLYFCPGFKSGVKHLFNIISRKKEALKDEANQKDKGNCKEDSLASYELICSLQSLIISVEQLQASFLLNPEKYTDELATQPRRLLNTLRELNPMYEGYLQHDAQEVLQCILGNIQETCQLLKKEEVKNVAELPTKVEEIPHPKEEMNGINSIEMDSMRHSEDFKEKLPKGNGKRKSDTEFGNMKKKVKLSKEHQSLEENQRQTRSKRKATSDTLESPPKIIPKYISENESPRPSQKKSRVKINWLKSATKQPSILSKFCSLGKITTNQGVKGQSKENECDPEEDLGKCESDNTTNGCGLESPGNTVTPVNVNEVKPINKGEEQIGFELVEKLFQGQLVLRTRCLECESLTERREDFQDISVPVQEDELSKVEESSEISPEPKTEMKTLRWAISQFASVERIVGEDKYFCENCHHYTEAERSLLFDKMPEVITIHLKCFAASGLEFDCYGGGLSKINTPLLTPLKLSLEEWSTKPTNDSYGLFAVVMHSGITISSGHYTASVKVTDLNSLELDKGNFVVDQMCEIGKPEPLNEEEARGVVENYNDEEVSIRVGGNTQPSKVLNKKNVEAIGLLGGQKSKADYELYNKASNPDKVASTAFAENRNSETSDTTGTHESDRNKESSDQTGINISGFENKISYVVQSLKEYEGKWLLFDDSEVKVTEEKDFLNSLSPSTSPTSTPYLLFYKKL
Method in brief: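 USP1/UAF1 complex (1nM) preincubated with compound 15 min at room temperature, then Ub-Rho substrate (150nM final) added. Fluorescence read kinetically at 480/540 nm, 6 reads every 60 seconds. Buffer: 50mM HEPES pH 7.8, 0.5mM EDTA, 0.1 mg/ml BSA, 1mM TCEP, 0.01% Tween-20.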

[13] = Counterscreen qHTS for small molecule stabilizers of the endoplasmic reticulum resident proteome: GLuc-NoTag assay (AID 1508627);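 note: SH-SY5Y cells given compound then 100 nM thapsigargin to empty ER calcium; 0% = thapsigargin alone and -100% = DMSO vehicle control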
Method in brief: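 Counterscreen line: SH-SY5Y-GLuc-NoTag cells, treated with compound 19 hr before a 4 hr, 100 nM thapsigargin calcium depletion. Secreted Gaussia luciferase in the medium was measured by luminescence after coelenterazine was added (0.07x final), with cells unlysed.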

[14] = molecular target: 3',5'-cyclic-AMP phosphodiesterase 4B (Homo sapiens) (UniProt Q07343); assay: qHTS Assay for Inhibitors of PDE-IV (AID 607; active = well fitted activation curve with a large enough effect in the main read-out, with a control signal flat, not every such curve was filed as active; note: % of control where 0% means no effect)
Sequence of 3',5'-cyclic-AMP phosphodiesterase 4B (Homo sapiens) (Q07343 whole entry, looked up): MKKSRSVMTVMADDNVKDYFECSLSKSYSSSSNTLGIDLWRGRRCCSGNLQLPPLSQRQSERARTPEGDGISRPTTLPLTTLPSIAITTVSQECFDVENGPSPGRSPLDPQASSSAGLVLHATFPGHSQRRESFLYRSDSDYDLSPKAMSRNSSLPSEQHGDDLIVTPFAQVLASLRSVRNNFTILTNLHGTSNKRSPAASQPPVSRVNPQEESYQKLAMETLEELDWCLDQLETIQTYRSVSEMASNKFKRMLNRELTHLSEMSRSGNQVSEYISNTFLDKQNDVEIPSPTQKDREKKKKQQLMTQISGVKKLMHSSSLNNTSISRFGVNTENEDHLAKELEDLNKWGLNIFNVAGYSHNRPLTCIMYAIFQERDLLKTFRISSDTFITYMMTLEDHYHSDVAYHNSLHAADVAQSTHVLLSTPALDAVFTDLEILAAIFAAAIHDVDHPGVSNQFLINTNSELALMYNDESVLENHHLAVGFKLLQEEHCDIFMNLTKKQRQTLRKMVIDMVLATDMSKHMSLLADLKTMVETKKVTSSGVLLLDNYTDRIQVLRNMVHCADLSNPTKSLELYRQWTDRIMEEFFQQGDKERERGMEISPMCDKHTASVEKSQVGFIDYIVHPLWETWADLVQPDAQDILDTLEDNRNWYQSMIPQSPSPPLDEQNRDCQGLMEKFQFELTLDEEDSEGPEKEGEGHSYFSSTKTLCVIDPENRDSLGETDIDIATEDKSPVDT
Method in brief: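 Cell-based read-out of cAMP via a modified cyclic nucleotide-gated channel and membrane potential dye (535/590 nm) in HEK293 cells expressing PDE4 endogenously. Compounds tested up to 22.9 uM final; 100 uM RO 20-1724 reference.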

[15] = molecular target: Cytochrome P450 3A4 (Homo sapiens) (UniProt P08684); assay: qHTS Assay for Activators of Cytochrome P450 3A4 (AID 885); note: nearly all actives have a fitted effect of over 65% in size
Sequence of Cytochrome P450 3A4 (Homo sapiens) (P08684 whole entry, looked up): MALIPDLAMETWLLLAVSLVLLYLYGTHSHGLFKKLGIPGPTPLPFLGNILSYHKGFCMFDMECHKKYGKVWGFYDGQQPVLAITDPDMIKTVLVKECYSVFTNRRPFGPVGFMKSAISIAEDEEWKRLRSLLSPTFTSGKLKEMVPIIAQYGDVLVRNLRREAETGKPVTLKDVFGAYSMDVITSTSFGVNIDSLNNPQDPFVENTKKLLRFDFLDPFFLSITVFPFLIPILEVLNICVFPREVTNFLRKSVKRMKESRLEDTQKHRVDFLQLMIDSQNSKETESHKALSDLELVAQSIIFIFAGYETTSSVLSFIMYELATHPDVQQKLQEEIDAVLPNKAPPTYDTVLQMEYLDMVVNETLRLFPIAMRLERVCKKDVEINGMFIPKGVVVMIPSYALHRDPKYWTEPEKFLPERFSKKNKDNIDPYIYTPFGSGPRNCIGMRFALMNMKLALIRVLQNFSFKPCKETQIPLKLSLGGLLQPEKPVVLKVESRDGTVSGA
Method in brief: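 Luminescent readout of luciferin formed from 25 uM Luciferin-PPXE (KM level) by 20 nM CYP3A4 in 200 mM KPO4, with 60 min NADPH-driven reaction at room temperature after 10 min compound exposure. Ketoconazole (57 uM) defined 100% inhibition.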

[16] = Cell Viability qHTS for small molecule stabilizers of the endoplasmic reticulum resident proteome (AID 1508629); conditions: cell viability counter-screen, 100 nM thapsigargin for final 4 h
[17] = molecular target: Cytochrome P450 1A2 (Homo sapiens) (UniProt P05177); assay: p450-cyp1a2 (AID 410; calls by dose curve; note: potency is the fitted concentration of half-maximal effect)
Sequence of Cytochrome P450 1A2 (Homo sapiens) (P05177 whole entry, looked up): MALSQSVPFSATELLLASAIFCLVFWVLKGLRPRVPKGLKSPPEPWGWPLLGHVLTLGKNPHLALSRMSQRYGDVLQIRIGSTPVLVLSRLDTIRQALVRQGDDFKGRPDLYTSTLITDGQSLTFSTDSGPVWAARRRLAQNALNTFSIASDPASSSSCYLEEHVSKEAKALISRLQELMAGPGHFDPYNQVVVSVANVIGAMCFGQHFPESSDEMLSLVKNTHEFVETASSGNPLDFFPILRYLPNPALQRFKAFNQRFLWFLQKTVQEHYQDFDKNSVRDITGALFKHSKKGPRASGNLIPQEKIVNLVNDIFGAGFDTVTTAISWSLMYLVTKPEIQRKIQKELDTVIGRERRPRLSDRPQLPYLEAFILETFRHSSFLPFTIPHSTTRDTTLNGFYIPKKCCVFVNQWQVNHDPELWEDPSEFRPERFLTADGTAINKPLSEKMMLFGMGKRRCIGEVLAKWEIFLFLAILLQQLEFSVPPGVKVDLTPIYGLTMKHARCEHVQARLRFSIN
Method in brief: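 Read-out is luminescence from luciferin produced by CYP1A2 demethylation of Luciferin-ME (100uM, at Km). Detection reagent stopped the 60 min NADPH-dependent reaction; signals were normalized to 57 uM furafylline.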

[18] = measured here: cell count channel max response
[19] = measured here: lipid channel max response

COCCn1c(=O)c(-c2ccc(Cl)cc2)nc2cnc(OCc3ccccc3)nc21
inactive: Potency [1] > 11.4 µM | activity change, negative = inhibition [2] -14.1% | activity change, negative = inhibition [3] 1.06% | activity, negative = inhibition [4] -2.08% | Potency [5] > 9.22 µM | Potency [6] > 46 µM | outcome [7] | activity change, negative = inhibition [8] -8.74% | Potency [9] | Potency [10] | Potency [11] | Potency [12] | Potency [13]
-15.5%: max response [8, 19]
-2.09%: max response [8, 18]

O=C(Nc1cccc(F)c1)N1CCCC2(CCNCC2)C1
inactive: Potency [1] > 11.4 µM | activity change, negative = inhibition [2] -6.17% | activity change, negative = inhibition [3] 12.2% | activity, negative = inhibition [4] -5.47% | Potency [6] > 46 µM | outcome [7] | Potency [14] | Potency [15] | Potency [13] | max response [16] 8.67%

COc1ccc(Oc2ncc3nc(CCc4ccccc4)c(=O)n(C[C@H]4CCCO4)c3n2)cc1
inactive: activity change, negative = inhibition [2] -25.6% | activity change, negative = inhibition [3] -6.61% | activity, negative = inhibition [4] -17.3% | Potency [5] > 9.22 µM | Potency [6] > 46 µM | outcome [7] | Potency [14] | Potency [10] | Potency [11] | Potency [12] | Potency [13] | max response [16] 6.27%

COc1ccc(Oc2ncc3nc(-c4ccccc4)c(=O)n(C4CC4)c3n2)cc1
inactive: Potency [1] > 11.4 µM | activity change, negative = inhibition [2] -15.8% | activity change, negative = inhibition [3] 5.68% | activity, negative = inhibition [4] -1.16% | Potency [5] > 9.22 µM | Potency [6] > 46 µM | outcome [7] | Potency [14] | Potency [13] | max response [16] 12.6%

COc1ccc(Oc2ncc3nc(-c4cccs4)c(=O)n(CCC#N)c3n2)cc1
inactive: Potency [1] > 11.4 µM | activity change, negative = inhibition [2] -1.5% | activity change, negative = inhibition [3] -5.68% | activity, negative = inhibition [4] -11.5% | Potency [5] > 9.22 µM | Potency [6] > 46 µM | outcome [7] | Potency [14] | activity change, negative = inhibition [8] 2.6% | Potency [9] | Potency [10] | Potency [11] | Potency [12] | Potency [13] | max response [16] 18.3%
10.8%: max response [8, 18] | max response [8, 19]

CCCCCCCCCCCCc1ccccc1O
inactive: Potency [13] | max response [16] 11.8%

CN(C)c1nccc(N(Cc2ccccc2)Cc2ccccc2)c1C#N
inactive: Potency [13] | max response [16] -2.77%

Cc1nc2cnc(N3CCN(C)CC3)nc2n(-c2ccccc2)c1=O
inactive: activity change, negative = inhibition [2] -10.2% | activity change, negative = inhibition [3] -6.35% | Potency [5] > 9.22 µM | Potency [6] > 46 µM | outcome [7] | Potency [14] | activity change, negative = inhibition [8] 2.71% | Potency [10] | Potency [11] | Potency [12] | Potency [13]
active: Potency [17] 3.98 µM
7.22%: max response [8, 18]
7.19%: max response [8, 19]
